HepG2 viability: HepG2 cytotoxicity, counter-screen for TGF-b inhibitors | HepG2 CAGA-GFP viability, ATP luminescence, 18 h | Potency, µM (series often up to 46.1 µM), without a hit: top-dose activity change, negative = cytotoxicity, usual class: cytotoxic | actives 0.76% (n = 410,000); note: potency is the fitted concentration of half-maximal effect
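HepG2 CAGA-GFP cells (1000/well, DMEM with 1% FBS) received compound, then TGF-beta at 500 pg/mL final, and were incubated 18 hours at 37 degrees C. Viability was read by CellTiter-Glo luminescence. Media-only wells were set as complete cell-killing and DMSO as no toxicity.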
IL-1B inflam inh: inhibitors of inflammasome signaling (IL-1 beta secretion); activity change, % at 57.5 µM; AID 743279; actives 4.7% (n = 360,000); THP-1 LPS/ATP IL-1B secretion, AlphaLISA, 16 h; hits give low values; in the data active = activity change below about -50%; inconclusive = mostly about -30% to -49%; note: % is set by controls: 0 for no effect and ±100 for the full control effect
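THP-1 cells pretreated 1 hr with compounds (up to 57.5 uM final), then stimulated with LPS (250 ng/mL final) plus ATP (1.25 mM final); secreted IL-1B measured by AlphaLISA after 16 hr, decreased signal indicating inhibition.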
TGFb inhibitor: TGF-b pathway inhibition; HepG2 CAGA-GFP TGF-b/SMAD3 reporter, GFP fluorescence, 18 h; TGF-beta stimulated, 500 pg/mL final; actives 1.2% (n = 410,000); Potency, µM (series often up to 46.1 µM), inactives show at the highest dose activity, negative = inhibition, most hits filed as inhibitors; note: potency is the fitted concentration of half-maximal effect; % is set by controls: 0 for no effect and ±100 for the full control effect; nearly all actives have a fitted effect of over 65% in size
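Inhibition was scored as loss of TGF-beta-induced (500 pg/mL final, 18 hours, 37 degrees C) GFP in HEPG2 cells carrying a CAGA-GFP reporter, in DMEM with 1% FBS. Well GFP was summed per cell; Activity was normalised to unstimulated and stimulated DMSO wells, then concentration-response fitting.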
Giardia kill: kills Giardia lamblia. Giardia lamblia trophozoite viability. activity change, % at 7.66 µM, hits read low. actives 0.15% (n = 340,000). AID 540267; in the data active = activity change below about -80%; inconclusive = between about -30% and that limit;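 note: parasites exposed to compound for two days anaerobically before the ATP read; % is set by controls: 0 for no effect and ±100 for the full control effect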
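Giardia lamblia trophozoites (100 cells/well) were incubated with compounds for 48 h at 37 deg C under anaerobic conditions. Viability was read as ATP content by one-step luminescence after 15-30 min at room temperature.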
HT1080 IDH1KD tx: HT-1080 IDH1 knockdown cell toxicity (counter line). Potency, µM (titrated, usually from 46.1 µM), for inactives: at the top dose activity, negative = toxicity, most hits filed as cytotoxic. actives 2% (n = 360,000). HT-1080 IDH1 knockdown viability, ATP luminescence, 48 h;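 note: potency is the fitted concentration of half-maximal effect; 0% = DMSO wells and -100% = cell-free medium wells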
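CellTiter-Glo luminescence after 48 h compound exposure at 37 degrees C of IDH1-knockdown HT-1080 cells in 5% FBS RPMI. %Activity scaled between DMSO wells and cell-free media wells, with curves fitted and assigned curve classes.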
HT1080-NT tox: kills 2HG-producing HT-1080-NT fibrosarcoma cells. HT-1080-NT fibrosarcoma viability, CellTiter-Glo ATP luminescence, 48 h. Potency, µM (highest dose often 46.1 µM), inactives show at the highest dose activity, negative = less viability, actives largely listed as cytotoxic. actives 1.6% (n = 360,000). AID 686970;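 note: NT is the 2HG producing partner of a matched IDH1 knockdown line; potency is the fitted concentration of half-maximal effect; 0% = DMSO-treated cells and -100% = media-only wells without cells; nearly all actives have a fitted effect of over 55% in size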
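Viability by CellTiter-Glo luminescence after 48 h compound exposure at 37C of HT-1080-NT cells (750/well, RPMI, 5% FBS). % activity scaled between DMSO wells and medium-only wells, then curve-fitted and categorized by curve class.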
Starred values were filed as active, the others as inactive; ? = inconclusive; nt = no result given. This is a sample that favours compounds with a hit; in the whole collection about 6.5% have one here. Unless noted, calls come from the whole dose curve; as a rule, active = well fitted curve in the direction sought with a large enough effect; inconclusive = small, poorly fitted or top-dose-only effect, or another doubt; inactive = no such curve, though single readings can be large; an effect the other way counts as inactive or inconclusive.

SMILES	HepG2 viability	IL-1B inflam inh	TGFb inhibitor	Giardia kill	HT1080 IDH1KD tx	HT1080-NT tox
CCNc1nc(CN2CCOCC2)nc2sc3c(c12)CCC3	-23.8%	-14.8	?	-1.5	3.1%	-2.1%
O=C(NN=Cc1c(O)ccc2ccccc12)c1ccc2c(c1)OCO2	-81.4%	169.5	?	-5.4	5.17µM*	5.8µM*
Cc1ccc(C(=O)N2CCN(Cc3ccc4c(c3)OCO4)CC2)o1	-12.2%	-16.1	-0.7%	0.1	-1.3%	9.3%
CCC(=NCCc1c(C)[nH]c2ccc(OC(F)(F)F)cc12)C1=C(O)CC(c2ccccc2)CC1=O (stereo not drawn)	-10.0%	4.3	?	-8.6	5.8µM*	4.11µM*
CS(=O)(=O)n1nc(OC(=O)c2cccc3ccccc23)cc1N	-29.6%	-56.6*	?	14.2	?	?
O=C(CCCc1nc(-c2ccccc2)no1)Nc1cccnc1	-13.2%	98.1	16.8%	0.8	-11.9%	1.5%
CC[C@H](C)C(=O)O[C@H]1C[C@@H](C)C=C2C=C[C@H](C)[C@H](CC[C@@H]3C[C@@H](O)CC(=O)O3)[C@H]21	-42.6%	3.0	92.0%	-3.4	20.6µM*	18.4µM*
CCCN[C@@H]1C(=O)N2C(C(=O)OCCC)=C(C)CS[C@H]12	-1.9%	-3.4	-11.2%	-4.9	-6.2%	-6.4%
O=C(/C=C/c1cccnc1)c1cccc(O)c1	-49.7%	-2.8	?	1.8	?	20.6µM*
Cc1ccc(NC(=O)C2CCN(S(=O)(=O)c3ccc4c(c3)NC(=O)C(C)S4)CC2)cc1Cl (stereo not drawn)	-11.3%	30.8	2.24µM*	14.8	?	?
Cn1c(=O)c2c(ncn2CC(=O)N/N=C/C=C/c2ccccc2[N+](=O)[O-])n(C)c1=O	-18.3%	nt	0.4%	-10.2	-0.7%	-6.5%
FC(F)Sc1ccc(NC(=S)NCC2CCCCC2)cc1	-105.1%	-92.0*	?	11.5	?	?
CC1CCN(c2ccc(C(=O)OCC(=O)NCCN3C(=O)CSC3=O)cc2[N+](=O)[O-])CC1	-17.4%	-22.3	0.0%	-9.5	-10.4%	-13.8%
Cn1c(N)nc2ccccc2c1=O	-47.8%	30.9	0.0%	-17.2	12.4%	17.4%
O=C(NNC(=O)c1cc(-c2cccnc2)nc2ccccc12)Nc1ccc(Cl)cc1	-27.6%	-96.4*	-5.5%	0.8	?	?
CCc1ccc(CNC(=O)c2nn(C)c3c2CS(=O)(=O)c2ccccc2-3)cc1	-2.0%	-17.6	-19.0%	5.9	-14.4%	?
C/C(=N\Nc1cccc2cccnc12)c1ccc[nH]1	-14.2%	-0.7	-2.3%	-5.2	-21.2%	0.0%
NS(=O)(=O)c1cccc(NS(=O)(=O)c2ccc(/C=C/C(=O)O)cc2)c1	12.6µM*	11.4	-1.3%	-8.1	10.3%	-2.1%
CC12CCC=CC1=C(C=O)C1C2CCC2(C)C(O)CCC12 (stereo not drawn)	-4.6%	-96.6*	-0.3%	-12.3	?	-8.7%
COc1ccc(/C=C/C(=O)c2c(O)cc(C)oc2=O)c(OC)c1	-52.7%	-17.8	27.9%	-26.3	?	-27.3%
Cc1ccc(Cl)cc1N1CCN(C(=O)CCS(=O)(=O)c2ccc3c(c2)NC(=O)CO3)CC1	0.3%	-52.9*	-19.6%	27.7	-11.3%	-21.6%
COC(=O)c1cc2nc(-c3ccccc3)cc(C)n2n1	10.0%	8.6	?	17.8	2.1%	4.0%
Cc1cccc(NC(=O)c2ccc(S(=O)(=O)N3CCC(C)CC3)cc2)n1	-14.5%	-12.1	-20.5%	20.6	?	-1.3%
Cc1ccc(-n2[nH]c(C)c(/C=N/c3ccccn3)c2=O)cc1	10µM*	35.8	-14.6%	-2.4	?	7.08µM*
CCOC(=O)Cc1csc(NC(=O)CCCCCN2C(=O)c3ccccc3C2=O)n1	-21.1%	-55.6*	?	2.3	6.4%	4.8%
c1ccc(-c2nnc(CN3CCN(c4ccccc4)CC3)o2)cc1	-0.8%	18.7	2.8%	15.2	0.0%	-0.7%
Cc1ccc(CCNC(=O)C2CCN(S(=O)(=O)c3ccc4c(c3)NC(=O)C(C)S4)CC2)cc1 (stereo not drawn)	-14.9%	-68.5*	?	-22.7	?	-0.1%

From PubChem
